Reference: PubChem BioAssay (Tox21)
The source made the active and inactive calls. Calls come from the whole dose curve; as a rule, active = well fitted activation curve with a large enough effect in the repeat runs; inconclusive = weak or mixed curves; inactive = flat fitted curve, though single readings scatter.

Molecular target: KiSS-1 receptor (Homo sapiens) (UniProt Q969F8)
Assay: Human kisspeptin (KISS1R) small molecule agonists, calcium flux assay in KISS1R-HEK293 cells (AID 1920064)
Conditions: KISS1R-HEK293, calcium flux fluorescence, agonist; series mostly up to 76.8 µM; activation: at the top concentration
Text: National Center for Advancing Translational Sciences [NCATS]
Division of Preclinical Innovation [DPI]
U.S. Environmental Protection Agency [EPA]
National Institutes of Environmental Health Sciences [NIEHS]
National Toxicology Program [NTP]
U.S. Food and Drug Administration [FDA]
Kisspeptin and its receptor KISS1R play key roles in mammalian reproduction due to their involvement in the onset of puberty and control of the hypothalamic-pituitary-gonadal axis such as regulates GnRH release from the hypothalamus. The kisspeptin/KISS1R system also plays a direct role in peripheral organs (including the ovary, testis, uterus, and placenta) and is implicated in reproductive diseases such as miscarriage and polycystic ovary syndrome (PCOS). Abnormal KISS1R activity is associated with abnormal puberty, infertility, endometriosis, and hormone-dependent tumors. The KISS1 receptor (KISS1R, also called GPR54), a G-protein-coupled receptor (GPCR), acts (through phospholipase C) to increase intracellular inositol trisphosphate and then release intracellular calcium stores. Cell-based KISS1R-HEK293 assay is using HEK293 cells that have been genetically engineered to express the human KISS1R, which activity can be measured by calcium signaling. A compound/drug can activate (agonist) KISS1R that can be monitored by levels of intracellular calcium.
KISS1R-HEK293 cells developed by Codex Corp contain human KISS1R gene, which was stably integrated into HEK 293 cells. The compound activation can be detected by fluorescence intensity via calcium flux assay. This cell line has been used to screen the Tox21 10K compound library to identify agonists of KISS1R.
KISS1R-Hek293 cells were dispensed at 1500 cells/4uL/well in 1536-well black wall/clear bottom plates using a multidrop dispenser. After the assay plates were incubated at a 37 C/5% CO2 incubator for 18 hours, 4 microL of Calcium Dye Solution was added to each well. The plates were incubated at 37 C for 1 hour. And then 23 nL of compounds dissolved in DMSO, positive controls, or DMSO only was transferred to the assay plate by a pin tool station. The fluorescence intensity in the plates was measured using FDSS 7000EX kinetic plate reader with a filter set of Ex/Em=480/540 for 3 min at 1 sec intervals. Each test compound was measured at 15 concentrations and in triplicates.
% is set by controls: 0 for no effect and ±100 for the full control effect.

Chain of KiSS-1 receptor (Homo sapiens) (Q969F8 whole entry, looked up): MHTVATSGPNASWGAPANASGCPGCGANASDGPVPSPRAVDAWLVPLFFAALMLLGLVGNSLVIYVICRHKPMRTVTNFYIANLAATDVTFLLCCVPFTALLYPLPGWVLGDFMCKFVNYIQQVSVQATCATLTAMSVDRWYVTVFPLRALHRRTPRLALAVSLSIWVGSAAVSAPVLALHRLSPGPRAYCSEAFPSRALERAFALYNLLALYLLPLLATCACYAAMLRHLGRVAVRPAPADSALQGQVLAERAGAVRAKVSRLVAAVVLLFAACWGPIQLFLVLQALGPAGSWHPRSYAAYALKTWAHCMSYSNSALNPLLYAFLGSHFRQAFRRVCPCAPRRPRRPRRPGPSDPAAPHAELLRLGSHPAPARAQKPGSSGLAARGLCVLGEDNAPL

SMILES | activation
NCC(=O)CCC(=O)O | -0.301% [at 35.3 µM] (inactive)
CC1c2ccccc2CN1NC(=O)c1ccc(Cl)c(S(N)(=O)=O)c1 (stereo not given) | 3.43% [at 35.3 µM] (inactive)
N#CCc1ccccc1[N+](=O)[O-] | 0.663% (inactive)
c1ccc(CCNc2nc(-c3ccccc3)cs2)cc1 | 5.07% [at 35.3 µM] (inactive)
CC(C)Cc1nccs1 | 0.424% (inactive)
CCCCCCCC[Si](OCC)(OCC)OCC | 0.329% (inactive)
CC(Cl)C(Cl)Cl (stereo not given) | 0.248% (inactive)
C[C@H](CN1CCCC1)C(=O)c1ccc(C(F)(F)F)cc1 | 8.04% [at 35.3 µM] (inactive)
O=CN1CCCCC1 | 5.24% (inactive)
O=C(CCCN1CCC(O)(c2ccc(Br)cc2)CC1)c1ccc(F)cc1 | -1.09% [at 35.3 µM] (inactive)
Cc1cc(CC(=O)O)c(C)n1-c1ccc(Cl)cc1 | -0.693% [at 35.3 µM] (inactive)
COC(=O)[C@H]1[C@H]2C[C@@H]3c4[nH]c5cc(OC)ccc5c4CCN3C[C@H]2C[C@@H](OC(=O)COc2ccc(OC)cc2)[C@@H]1OC | 0.328% [at 35.3 µM] (inactive)
CCCCC(CC)COC(=O)CCCCCCCCC(=O)OCC(CC)CCCC (stereo not given) | 9.45% (inactive)
C=CCOc1nc(OCC=C)nc(OCC=C)n1 | 0.241% (inactive)
O=C(O)c1ccccc1C(=O)Nc1ccc(S(=O)(=O)Nc2nccs2)cc1 | -1.61% [at 35.3 µM] (inactive)
CCCCCCCCCCC(=O)O | 0.931% (inactive)
C=CC1CO1 (stereo not given) | -0.431% (inactive)
O=C(CCCl)NCCc1ccccc1 | -1.2% [at 35.3 µM] (inactive)
CCOC(=O)c1ccccc1O | -0.475% [at 35.3 µM] (inactive)
C[C@@H]1CN(c2c(F)c(N)c3c(=O)c(C(=O)O)cn(C4CC4)c3c2F)C[C@H](C)N1 | -1.07% [at 15.8 µM] (inactive)

SMILES | activation
C/C=C/C(=O)OCC(C)C | 0.64% (inactive)
C[N+](C)(C)CCOC(=O)CCC(=O)OCC[N+](C)(C)C | 2.54% [at 35.3 µM] (inactive)
Cc1ccc(S(=O)(=O)NC(=O)NN2CC3CCCC3C2)cc1 (stereo not given) | -1.57% [at 35.3 µM] (inactive)
N#Cc1c(F)cccc1F | -0.621% (inactive)
CO[Si](CCCNc1ccccc1)(OC)OC | -1.61% (inactive)
O=C(O)c1cccc(Oc2ccccc2)c1 | -1.43% (inactive)
Cc1cc(O)c(C(C)(C)C)cc1C(C)(C)C | 3.45% (inactive)
CC1=C(C(=O)OC(C)C)C(c2cccc([N+](=O)[O-])c2)C(C(=O)OC2CN(C(c3ccccc3)c3ccccc3)C2)=C(N)N1 (stereo not given) | -1.04% [at 35.3 µM] (inactive)
NC(=O)C(c1ccccc1)(c1ccccc1)[C@@H]1CCN(CCc2ccc3c(c2)CCO3)C1 | 0% [at 35.3 µM] (inactive)
C#CCOC(=O)[C@@H](C)Oc1ccc(Oc2ncc(Cl)cc2F)cc1 | 0.654% (inactive)
N#Cc1ccc(CC(=O)c2cccc(C(F)(F)F)c2)cc1 | -0.731% (inactive)
C=C[Si](C)(C)O[Si](C)(C)C=C | -0.069% (inactive)
CC[C@@H](CO)NCCN[C@@H](CC)CO | 3.3% [at 35.3 µM] (inactive)
O=C1Nc2cc(Cl)ccc2Oc2ccccc21 | -0.392% [at 35.3 µM] (inactive)
CC[C@@]1(O)C(=O)OCc2c1cc1n(c2=O)Cc2c-1nc1ccccc1c2/C=N/OC(C)(C)C | -1.51% [at 35.3 µM] (inactive)
C=CC/C=C/C/C=C/C/C=C/C | -1.08% (inactive)
C[C@@H]1[C@H](O)[C@@H](C)/C=C/C=C\C=C\C=C\C=C\C=C\C=C\[C@H](O[C@@H]2O[C@H](C)[C@@H](O)[C@H](N)[C@@H]2O)C[C@@H]2O[C@](O)(C[C@@H](O)C[C@@H](O)[C@H](O)CC[C@@H](O)C[C@@H](O)CC(=O)O[C@H]1C)C[C@H](O)[C@H]2C(=O)O (stereo in doubt) | 1.87% (inactive)
CCCCNc1ccc(NCCCC)c2c1C(=O)c1ccccc1C2=O | -3.45% [at 15.8 µM] (inactive)
CC(C)(O)c1ccccc1 | 0.515% (inactive)
CO[Si](CCC1CCC2OC2C1)(OC)OC (stereo not given) | 0.47% (inactive)
